Data reported in PubChem BioAssay (Tox21).
Several values for one entry are separate records, joined by “and”; a condition that tells them apart may be missing. Equal values may be shown once. Inconclusive results are not listed. Some compounds were tested as several samples or in several runs, with calls that do not always agree. Activity calls are given as the source filed them. Unless noted, calls follow the shape of the dose curve; as a rule, active = well fitted curve in the direction sought with a large enough effect in the repeat runs; inconclusive = weak or mixed curves; inactive = no such curve, though single readings can be large; an effect the other way counts as inactive or inconclusive.

What was measured:
[1] = qHTS assay to identify small molecule antagonists of the thyroid receptor (TR) signaling pathway (AID 743065); settings: GH3.TRE-Luc, T3-stimulated luciferase inhibition, 23.5 h; series mostly up to 70.3 µM; also: nearly all actives have a fitted effect of over 55% in size; also: potency is read from the fitted curve at half-maximal effect
Summary of the method: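 Antagonism measured as loss of luciferase signal in GH3 cells stably carrying a TRE-luciferase reporter, co-treated with compound and T3 (1 nM final) for 23.5 h at 37 C. Viability was read in the same well by CellTiter-Fluor.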

[2] = tested on: thyroid hormone receptor (rat, GH3 cells); assay: qHTS assay to identify small molecule agonists of the thyroid receptor (TR) signaling pathway (AID 743066; calls by dose curve); settings: GH3.TRE-Luc cells, TR agonist luciferase, 24 h; series mostly up to 83.9 µM
[3] = target: Estrogen receptor (Homo sapiens) (UniProt P03372); assay: qHTS assay to identify small molecule antagonists of the estrogen receptor alpha (ER-alpha) signaling pathway (AID 743069; active = well fitted curve in the direction sought with a large enough effect in the signal ratio in the repeat runs, not every such curve was filed as active; the % refers to the signal ratio; also: potency is read from the fitted curve at half-maximal effect); settings: HEK293 ER-alpha-UAS-bla, beta-lactamase ratio, antagonist mode; series mostly up to 69.4 µM
Summary of the method: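 Antagonist mode: compounds in DMSO were co-added with 17beta-estradiol to ER-alpha-bla HEK293 cells (2% charcoal-stripped serum) and left 18 h at 37C. Reporter inhibition was measured as FRET fluorescence after 2 h LiveBLAzer substrate at room temperature.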

[4] = qHTS assay to identify small molecule antagonists of the estrogen receptor alpha (ER-alpha) signaling pathway - cell viability counter screen (AID 743074; calls by dose curve;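 also: HEK293 cells carrying ER-alpha-UAS-bla reporter stimulated with 17beta-estradiol; nearly all actives have a fitted effect of over 45% in size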); settings: ERalpha-bla HEK293 viability, CellTiter-Glo luminescence, 18 h; series mostly up to 69.4 µM
[5] = target: Estrogen receptor (Homo sapiens) (UniProt P03372); assay: qHTS assay to identify small molecule agonists of the estrogen receptor alpha (ER-alpha) signaling pathway (AID 743075; calls by dose curve;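 also: HEK293 GripTite cells with ER-alpha and UAS-driven beta-lactamase reporter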; also: potency is read from the fitted curve at half-maximal effect); settings: HEK293 ER-alpha-UAS-bla, beta-lactamase FRET ratio, 18 h; series mostly up to 70.1 µM
[6] = target: Estrogen receptor (Homo sapiens) (UniProt P03372); assay: qHTS assay to identify small molecule agonists of the estrogen receptor alpha (ER-alpha) signaling pathway using the BG1 cell line (AID 743079); settings: BG1Luc4E2 cells, ERE-luciferase agonist, 22 h; series mostly up to 70.3 µM; also: nearly all actives have a fitted effect of over 20% in size; also: potency is read from the fitted curve at half-maximal effect
[7] = qHTS assay to identify small molecule antagonists of the estrogen receptor alpha (ER-alpha) signaling pathway using the BG1 cell line (AID 743080; calls by dose curve;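 also: BG1 cells stimulated with 17beta-estradiol alongside compound; nearly all actives have a fitted effect of over 25% in size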; also: potency is read from the fitted curve at half-maximal effect); settings: BG1Luc4E2 ERE-luciferase antagonist mode, luminescence; series mostly up to 70.3 µM
Summary of the method: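 Readout is ONE-Glo luminescence, taken 30 min at room temperature after reagent addition, preceded by a CellTiter-Fluor viability read; BG1-Luc-4E2 cells had received compound and 17beta-estradiol for 21.5 h at 37 C.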

[8] = qHTS assay to identify small molecule antagonists of the estrogen receptor alpha (ER-alpha) signaling pathway using the BG1 cell line - cell viability counter screen (AID 743081); settings: BG1Luc4E2 viability, CellTiter-Fluor, 22 h; series mostly up to 70.3 µM;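 also: compound given together with 17beta-estradiol as the ER stimulus; nearly all actives have a fitted effect of over 45% in size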; also: potency is read from the fitted curve at half-maximal effect
Aromatase (Homo sapiens) = Aromatase (Homo sapiens) (UniProt P11511); assay: qHTS assay to identify aromatase inhibitors (AID 743083); settings: MCF-7 aro ERE, testosterone-driven ERE luciferase, 24 h; series mostly up to 70.3 µM; also: nearly all actives have a fitted effect of over 55% in size
[9] = qHTS assay to identify aromatase inhibitors - cell viability counter screen (AID 743084); settings: MCF-7 aro ERE viability, CellTiter-Fluor, 24 h; series mostly up to 70.3 µM;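 also: cells stimulated with testosterone during compound exposure; nearly all actives have a fitted effect of over 55% in size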; also: potency is read from the fitted curve at half-maximal effect
% is scaled to controls: 0 for no effect and ±100 for the full control effect.

Chain of Estrogen receptor (Homo sapiens) (P03372 whole entry, looked up): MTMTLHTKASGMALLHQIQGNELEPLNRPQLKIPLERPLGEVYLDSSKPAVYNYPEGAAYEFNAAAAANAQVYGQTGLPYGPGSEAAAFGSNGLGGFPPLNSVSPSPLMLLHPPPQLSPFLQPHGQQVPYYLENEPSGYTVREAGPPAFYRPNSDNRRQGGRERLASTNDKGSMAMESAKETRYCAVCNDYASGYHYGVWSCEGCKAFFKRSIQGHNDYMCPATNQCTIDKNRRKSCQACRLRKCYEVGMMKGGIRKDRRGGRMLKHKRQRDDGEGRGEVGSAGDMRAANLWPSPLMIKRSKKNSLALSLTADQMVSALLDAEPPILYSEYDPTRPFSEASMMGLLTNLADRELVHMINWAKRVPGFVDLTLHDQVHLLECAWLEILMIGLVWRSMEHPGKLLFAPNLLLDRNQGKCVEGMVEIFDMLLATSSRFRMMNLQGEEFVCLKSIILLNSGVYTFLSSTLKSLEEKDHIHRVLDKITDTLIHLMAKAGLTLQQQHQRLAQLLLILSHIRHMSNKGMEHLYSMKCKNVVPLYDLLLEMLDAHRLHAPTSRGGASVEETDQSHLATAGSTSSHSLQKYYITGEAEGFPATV
Chain of Aromatase (Homo sapiens) (P11511 whole entry, looked up): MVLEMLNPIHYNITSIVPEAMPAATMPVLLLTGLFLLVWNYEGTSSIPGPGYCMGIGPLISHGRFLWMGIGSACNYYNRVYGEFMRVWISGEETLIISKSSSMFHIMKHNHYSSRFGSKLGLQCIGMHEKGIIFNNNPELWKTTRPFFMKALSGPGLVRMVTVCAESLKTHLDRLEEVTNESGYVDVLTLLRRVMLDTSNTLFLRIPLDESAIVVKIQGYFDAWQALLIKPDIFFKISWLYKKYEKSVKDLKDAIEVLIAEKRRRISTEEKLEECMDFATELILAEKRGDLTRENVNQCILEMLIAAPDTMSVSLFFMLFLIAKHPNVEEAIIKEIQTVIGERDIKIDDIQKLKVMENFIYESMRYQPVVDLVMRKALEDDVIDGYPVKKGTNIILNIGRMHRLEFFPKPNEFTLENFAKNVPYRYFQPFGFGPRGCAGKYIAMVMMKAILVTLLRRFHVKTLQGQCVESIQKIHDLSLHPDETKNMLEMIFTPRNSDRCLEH

CCN(CC)CCNC(=O)c1cc(Br)c(N)cc1OC
inactive: Potency [1] | Potency [2] | Potency [3] | Potency [4] | Potency [5] | Potency [6] | Potency [7] | Potency [8] | Potency (Aromatase (Homo sapiens)) | Potency [9]

CCOc1ccc(O)cc1
inactive: Potency [1] | Potency [2] | Potency [4] | Potency [5] | Potency [6] | Potency [7] | Potency [8] | Potency (Aromatase (Homo sapiens)) | Potency [9]

CCOC(=O)NCCOc1ccc(Oc2ccccc2)cc1
active: Potency [3] 38.9 µM [inhibitor] | Potency [7] 61.1 µM
inactive: Potency [1] | Potency [2] | Potency [4] | Potency [8] | Potency [9]

CC(C)Nc1ccc(NC(C)C)c2c1C(=O)c1ccccc1C2=O
inactive: Potency [1] | Potency [2] | Potency [3] | Potency [4] | Potency [5] | Potency [6] | Potency [8] | Potency (Aromatase (Homo sapiens)) | Potency [9]

OCCN1CCN(CCCN2c3ccccc3C=Cc3ccccc32)CC1
inactive: Potency [2] | Potency [4] | Potency [5] | Potency [6] | Potency [7] | Potency (Aromatase (Homo sapiens))
29.8 µM (active) and inactive: Potency [9]
10.6 µM (active) and inactive: Potency [8]
active: Potency [1] 11.9 µM and 26.6 µM

Brc1c2ccccc2c(Br)c2ccccc12
inactive: activity, negative = inhibition [1] 5.77% [at 8.44 µM] | activation [2] 0.426% [at 8.08 µM] | activity, negative = inhibition [3] 17% [at 6.71 µM] | activity, negative = cytotoxicity [4] 9.03% [at 6.72 µM] | activation [6] -3.1% [at 8.47 µM] | activity change, negative = inhibition [7] -5.5% [at 8.47 µM] | activity change, negative = cytotoxicity [8] 5.65% [at 8.47 µM] | activity change, negative = cytotoxicity [9] 12.2% [at 8.47 µM]

CCCCC(CC)CN1C(=O)C2C3C=CC(C3)C2C1=O (stereo not drawn)
inactive: Potency [2] | Potency [4] | Potency [5] | Potency [6] | Potency [7] | Potency [8]
active: Potency [1] 48.6 µM | Potency [9] 54.5 µM

ClCCOCCOCCCl
inactive: Potency [1] | Potency [2] | Potency [4] | Potency [5] | Potency [6] | Potency [7] | Potency [8] | Potency (Aromatase (Homo sapiens)) | Potency [9]

Cc1[nH]c(C)c(Cl)c(=O)c1Cl
inactive: Potency [1] | Potency [2] | Potency [3] | Potency [4] | Potency [5] | Potency [6] | Potency [7] | Potency [8] | Potency (Aromatase (Homo sapiens)) | Potency [9]

CCCCCCCCCCCCCCCCCCOS(=O)(=O)O
inactive: Potency [2] | Potency [4] | Potency [5] | Potency [6] | Potency [7] | Potency [8]
active: Potency [1] 48.6 µM

CCc1cc(C2=C(C(=O)O)N(c3ccccc3C(F)(F)F)S(=O)(=O)c3ccccc32)cc2c1OCO2
inactive: Potency [1] | Potency [2] | Potency [4]

O=S(=O)(Oc1ccc(Cl)cc1)c1ccccc1
inactive: Potency [1] | Potency [2] | Potency [3] | Potency [4] | Potency [5] | Potency [7] | Potency [8] | Potency (Aromatase (Homo sapiens)) | Potency [9]

CCCCCC[C@@H](O)C/C=C\CCCCCCCC(=O)OC
inactive: Potency [1] | Potency [2] | Potency [4] | Potency [5] | Potency [6] | Potency [7] | Potency [8] | Potency (Aromatase (Homo sapiens)) | Potency [9]

C=CCOc1ccccc1OCC(O)CNC(C)C (stereo not drawn)
inactive: Potency [1] | Potency [2] | Potency [3] | Potency [4] | Potency [5] | Potency [6] | Potency [7] | Potency (Aromatase (Homo sapiens)) | Potency [9]

COS(=O)(=O)C(F)(F)F
inactive: Potency [1] | Potency [2] | Potency [3] | Potency [4] | Potency [5] | Potency [6] | Potency [7] | Potency [8] | Potency (Aromatase (Homo sapiens)) | Potency [9]

CCCCC(CC)COC(=O)CCCCCCCCC(=O)OCC(CC)CCCC (stereo not drawn)
inactive: Potency [1] | Potency [2] | Potency [3] | Potency [4] | Potency [5] | Potency [7] | Potency [8] | Potency (Aromatase (Homo sapiens)) | Potency [9]

NCC(=O)O
inactive: Potency [1] | Potency [2] | Potency [3] | Potency [5] | Potency [6] | Potency [7] | Potency [8] | Potency (Aromatase (Homo sapiens)) | Potency [9]

COCC(C)OC(C)=O (stereo not drawn)
inactive: Potency [1] | Potency [2] | Potency [3] | Potency [4] | Potency [7] | Potency [8] | Potency (Aromatase (Homo sapiens)) | Potency [9]

CCCCCCCCCCCc1ccccc1
inactive: Potency [1] | Potency [2] | Potency [3] | Potency [5] | Potency [6] | Potency [7] | Potency [8] | Potency (Aromatase (Homo sapiens)) | Potency [9]

O=[N+]([O-])c1ccc2[nH]ncc2c1
inactive: Potency [1] | Potency [2] | Potency [3] | Potency [4] | Potency [5] | Potency [6] | Potency [7] | Potency [8] | Potency (Aromatase (Homo sapiens)) | Potency [9]

COc1ccc(C(=O)c2ccc(OC)cc2O)c(O)c1
active: Potency [5] 8.77 µM [fluorescent] | Potency [6] 30.9 µM
inactive: Potency [1] | Potency [2] | Potency [3] | Potency [4] | Potency [8] | Potency (Aromatase (Homo sapiens)) | Potency [9]

CN1CCC(N(Cc2cccs2)c2ccccc2)CC1
active: Potency [1] 23.7 µM
inactive: Potency [2] | Potency [3] | Potency [4] | Potency [5] | Potency [6] | Potency [7] | Potency [8] | Potency (Aromatase (Homo sapiens)) | Potency [9]

CCCCCCCN
inactive: Potency [1] | Potency [2] | Potency [3] | Potency [4] | Potency [5] | Potency [6] | Potency [7] | Potency [8] | Potency (Aromatase (Homo sapiens)) | Potency [9]

CCOC(=O)Cc1cccc2ccccc12
inactive: Potency [1] | Potency [2] | Potency [4] | Potency [5] | Potency [6] | Potency [7] | Potency [8] | Potency (Aromatase (Homo sapiens)) | Potency [9]

OC[C@H]1O[C@@H](OCCc2ccc(O)cc2)[C@H](O)[C@@H](O)[C@@H]1O
inactive: Potency [1] | Potency [2] | Potency [3] | Potency [5] | Potency [6] | Potency [7] | Potency [8] | Potency (Aromatase (Homo sapiens)) | Potency [9]

Cc1cc(C(=O)O)ccc1[N+](=O)[O-]
inactive: Potency [1] | Potency [2] | Potency [4] | Potency [5] | Potency [6] | Potency [7] | Potency [8] | Potency (Aromatase (Homo sapiens)) | Potency [9]

CCO[C@H](Cc1ccc(OCCc2ccc(OS(C)(=O)=O)cc2)cc1)C(=O)O
inactive: Potency [1] | Potency [2] | Potency [3] | Potency [5] | Potency [6] | Potency [7] | Potency [8] | Potency (Aromatase (Homo sapiens)) | Potency [9]

CCC(=O)O[C@]1(C(=O)CCl)[C@@H](C)C[C@H]2[C@@H]3CCC4=CC(=O)C=C[C@]4(C)[C@@]3(F)[C@@H](O)C[C@@]21C
inactive: Potency [1] | Potency [2] | Potency [3] | Potency [4] | Potency [5] | Potency [6] | Potency [8] | Potency (Aromatase (Homo sapiens)) | Potency [9]

CC(C)(C)Cl
active: Potency [6] 64.4 µM
inactive: Potency [1] | Potency [2] | Potency [3] | Potency [5] | Potency [7] | Potency [8] | Potency (Aromatase (Homo sapiens)) | Potency [9]

Nc1cccc([N+](=O)[O-])c1
inactive: Potency [1] | Potency [2] | Potency [3] | Potency [4] | Potency [5] | Potency [6] | Potency [7] | Potency [8] | Potency [9]
